Bioassay records: PubChem, several laboratories
CRFBP-R2 agonist: agonists of human CRF-binding protein/CRF-R2 receptor complex. HEK293 CRF-R2/CRF-BP, calcium dye fluorescence (FLIPR); percent of saturating CRF peptide response. activation, % at 13.2 µM. actives 0.46% (n = 350,000). AID 588473;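 active means activation of at least 50%, plus an integration ratio under a set limit after plate pattern correction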;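 further: plate controls were neutral control wells without compound for no effect and CRF at EC100 for full effect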
MEKK3 PB1 HTS: raises or lowers MEK5 binding to the human MEKK3 PB1 domain | Q99759 | bead-based flow cytometry, Alexa488-MEK5 binding to MEKK3; actives lie on both sides; 0 = blocked by unlabeled MEK5, 100 = vehicle | binding response (% of control), % at 10 µM | actives 1.4% (n = 290,000);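 active means binding response more than 3 SD above or below the average of its plate-row segment, actives on both sides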;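 further: Alexa488 bead fluorescence after subtracting the streptavidin-only scavenger bead signal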
MEKK2wt PB1 HTS: raises or lowers MEK5 binding to wildtype human MEKK2 PB1 domain. AID 1531. binding response (% of control), % at 10 µM. Q9Y2U5. actives 1.1% (n = 290,000). bead flow cytometry, Alexa488-MEK5 binding to MEKK2 WT; actives lie on both sides; in the data active means binding response below about 67% or above about 130%
MEKK2 mut-MEK5: signal of MEK5 binding to mutant human MEKK2 PB1 domain. bead flow cytometry, Alexa488-MEK5 binding to MEKK2 mutant. actives 0.35% (n = 290,000). percent response, % at 10 µM; in the data active means percent response above about 24%, passing the limit was not always enough
ABCB6 inh 2: human ABCB6 transporter inhibition; AID 602162; K562-ABCB6 porphyrin accumulation, flow cytometry, 1 h; active compounds read low; actives 0.19% (n = 360,000); Q9NP58; fluorescence ratio to DMSO, % at 10 µM;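 active means fluorescence ratio to DMSO below 75%, the collection mean minus 3 SD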;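 further: signal is porphyrin accumulated inside mitochondria; 100% equals median channel fluorescence of DMSO control wells; lower ratio means ABCB6 inhibition with less porphyrin fluorescence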
Target sequence (Q9NP58 whole entry, looked up): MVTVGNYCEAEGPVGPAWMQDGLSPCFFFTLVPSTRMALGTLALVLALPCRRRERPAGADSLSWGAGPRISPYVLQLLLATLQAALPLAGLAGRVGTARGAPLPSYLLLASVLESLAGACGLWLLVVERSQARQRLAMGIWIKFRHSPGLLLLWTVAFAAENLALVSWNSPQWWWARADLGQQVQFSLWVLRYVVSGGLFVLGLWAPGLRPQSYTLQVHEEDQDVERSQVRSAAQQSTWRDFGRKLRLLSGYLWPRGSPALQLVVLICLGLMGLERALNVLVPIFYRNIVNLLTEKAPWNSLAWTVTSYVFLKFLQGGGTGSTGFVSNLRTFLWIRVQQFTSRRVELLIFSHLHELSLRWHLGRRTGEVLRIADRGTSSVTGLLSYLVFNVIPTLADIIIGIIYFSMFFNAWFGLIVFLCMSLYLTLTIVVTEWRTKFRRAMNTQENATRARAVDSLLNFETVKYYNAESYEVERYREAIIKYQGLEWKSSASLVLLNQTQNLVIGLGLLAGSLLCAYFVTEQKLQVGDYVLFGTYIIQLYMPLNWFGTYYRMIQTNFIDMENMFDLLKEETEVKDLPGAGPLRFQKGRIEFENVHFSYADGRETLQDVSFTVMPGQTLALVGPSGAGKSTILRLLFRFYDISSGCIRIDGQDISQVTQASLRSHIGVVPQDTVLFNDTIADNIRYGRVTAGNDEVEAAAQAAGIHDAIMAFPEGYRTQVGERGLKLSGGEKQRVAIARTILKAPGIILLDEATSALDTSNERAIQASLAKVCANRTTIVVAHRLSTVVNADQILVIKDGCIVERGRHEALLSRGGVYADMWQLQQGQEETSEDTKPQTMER
CRFBP-R2 block: CRF-BP/CRF-R2 complex antagonism. inhibition, % at 11.8 µM. AID 588475. actives 0.59% (n = 350,000). HEK293 CRF-R2/CRF-BP, CRF-induced calcium fluorescence;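 active means inhibition of the ligand-induced calcium signal above about 50% at the single tested concentration, limit read from the data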
MEKK2wt confirm: raises or lowers MEK5 binding to wildtype human MEKK2, retest. shares compounds with MEKK3 PB1 HTS. binding response (% of control), % at 10 µM. actives 2.4% (n = 5,900). bead flow cytometry, Alexa488-MEK5 binding to MEKK2 WT; actives lie on both sides; in the data active means binding response below about 16% or above about 210%; inactive means in between
MEKK2mut confirm: signal of MEK5 binding to mutant human MEKK2, retest; AID 1893; percent response, % at 10 µM; shares compounds with MEKK3 PB1 HTS; actives 2% (n = 5,900); bead flow cytometry, Alexa488-MEK5 binding to MEKK2 mutant; in the data active means percent response mostly above about 71%, no sharp cut-off; inactive means mostly below about 38%;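 further: higher means compound restores mutant binding toward wildtype level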
MEKK3-MEK5 inh: MEKK3-MEK5 PB1 inhibition, single concentration confirmation | shares compounds with MEKK3 PB1 HTS | bead flow cytometry, Alexa488-MEK5 binding to MEKK3; active compounds read low | binding response (% of control), % at 10 µM | actives 1.8% (n = 5,900) | AID 1894;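 active means binding response below 72% of control, or above a set upper limit, though filed actives all read lower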;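 further: 100% = DMSO only wells and 0% = binding blocked by excess unlabeled MEK5; lower values mean stronger disruption of MEK5 binding to MEKK3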
Active calls of the source: *; x = no result shown; [ ] = remark or other dose. An excerpt weighted towards active compounds, which were near 2.9% of everything screened.

SMILES	CRFBP-R2 agonist	MEKK3 PB1 HTS	MEKK2wt PB1 HTS	MEKK2 mut-MEK5	ABCB6 inh 2	CRFBP-R2 block	MEKK2wt confirm	MEKK2mut confirm	MEKK3-MEK5 inh
O=C(CCc1ccccc1)N=C1SC2CS(=O)(=O)CC2N1c1ccccc1F (stereo not given)	2	102	103	2	104	4	x	x	x
O=C(Nc1cccc(C(F)(F)F)c1)C1CC(=O)N(CCc2ccccc2)C1 (stereo not given)	1	x	x	x	87	-13	x	x	x
Cc1cc(C)c(C)c(S(=O)(=O)N2CCN(C(=O)c3cc(S(=O)(=O)N4CCOCC4)ccc3F)CC2)c1C	1	x	x	x	94	4	x	x	x
Cc1cc(Cl)ccc1OCC(=O)Nn1c(C)ccc1C	-4	128*	123	9	102	6	96	-1	100
O=S(=O)(c1ccc(F)cc1)n1ccc(-c2cccc(OCc3c(F)cccc3Cl)c2)n1	3	2.0*[inhibitor]	2.0*[inhibitor]	-17	99	-6	95	-8	97
Cc1ccc(OCCCCN2CCc3ccccc3C2)c(C)c1	-1	116	139*	18	94	-8	104	0	99
Cc1cc2nc(SCCOC(=O)Nc3cccc(Cl)c3)nc(C)c2cc1C	1	153*	111	1	97	-38	98	-3	102
CCCC[C@@H](CN[C@H](C)CNC)NCC1CCC(C(C)(C)C)CC1 (stereo not given in full)	3	108	131	2	x	-16	x	x	x
COc1ccc(CCNC(=O)CC2Nc3cc(C)c(C)cc3NC2=O)cc1OC (stereo not given)	3	0.0*[inhibitor]	1.0*[inhibitor]	-20	100	12	102	4	105
Cc1ccc(S(=O)(=O)NCC(c2ccco2)S(=O)(=O)c2ccccc2)cc1 (stereo not given)	0	x	x	x	97	3	x	x	x
Cc1ccc(-n2c(SCC(=O)N3CC(=O)Nc4ccccc43)nc3ccccc3c2=O)cc1C	-1	136*	99	0	97	-27	92	-6	97
CC(OC(=O)c1cccs1)C(=O)NCCc1ccccc1 (stereo not given)	0	100	102	4	103	3	x	x	x
Cc1cc(C)nc(SCCC(=O)N2CCOCC2)n1	1	123*	123	11	106	14	99	-1	100
NS(=O)(=O)c1cccc(NC(=O)c2cccc(S(=O)(=O)N3CCCCCC3)c2)c1	-1	x	x	x	96	-3	x	x	x
COc1ccccc1NC(=O)CCc1nnc2ccc(N3CCCCC3)nn12	-1	100	97	4	101	6	x	x	x
O=C1c2ccccc2C(=O)N1CN(C(=O)COc1ccc(Cl)cc1Cl)c1cccc(F)c1	-1	139*	105	1	100	-41	99	-1	100
Fc1cccc2sc(Nc3nc4c(F)cccc4s3)nc12	-2	102	103	-2	98	-12	x	x	x
CCOc1ccccc1NC(=S)N1C2CCC1CC(NC(=O)NC13CC4CC(CC(C4)C1)C3)C2 (stereo not given)	-1	72*[inhibitor]	79	-16	92	5	95	-3	102
O=C(O)c1ccccc1C(=O)Nc1ccccc1	2	101	103	2	98	5	x	x	x
O=C(CN1CCOCC1)Nc1ccc(Cl)cn1	-1	101	107	5	99	18	x	x	x
CCCn1ncc(CN2CCC(C(=O)Nc3cccc(-c4cccc(F)c4)c3)CC2)c1C	0	104	144*	13	105	-17	128	22	107
Cc1ccc([N+](=O)[O-])c(OCCCN2CCCCCC2)c1	3	99	169*	66*	103	-15	130	16	104
CC1(C)CC(=O)c2cnc(N)nc2C1	0	101	99	-2	93	22	x	x	x
CC1CCCCC1NC(=O)CO/N=C/c1ccccc1OC(F)F (stereo not given)	-5	71*[inhibitor]	94	-2	100	-5	104	3	106
COc1ccc(CN2CC(C(=O)NCCCN3CCCCCC3)CC2=O)cc1 (stereo not given)	2	103	137*	19	103	-11	119	37	104
SMILES	CRFBP-R2 agonist	MEKK3 PB1 HTS	MEKK2wt PB1 HTS	MEKK2 mut-MEK5	ABCB6 inh 2	CRFBP-R2 block	MEKK2wt confirm	MEKK2mut confirm	MEKK3-MEK5 inh
COc1ccc(NC(=O)[C@H](C)NC(=O)[C@@H]2Cc3ccccc3CN2C(=O)OC(C)(C)C)cc1	0	102	103	5	106	-4	x	x	x
COC(=O)CSc1nc(N)c(C#N)c(-c2ccco2)c1C#N	-1	93	94	-6	98	3	x	x	x
COc1cccc(NC(=O)c2sc3ncn(CC(=O)N4CCN(c5ccccn5)CC4)c(=O)c3c2C)c1	-1	102	104	3	101	0	x	x	x
C/C(=N\NC(=O)c1ccccc1O)C1CC1	-1	102	101	-1	96	5	x	x	x
O=C(COC(=O)[C@H](Cc1ccccc1)NC(=O)c1ccco1)Nc1ccccc1	11	x	x	x	102	5	x	x	x
C/C=C/c1ccc(OCC(O)CN(C)Cc2ccc(SC)cc2)c(OC)c1 (stereo not given)	-1	105	132	15	99	-30	x	x	x
Cc1cc(C)c(S(=O)(=O)c2ccccc2C(=O)O)c(C)c1	-1	126*	124	6	102	12	101	9	104
COc1ccc(N2CC(C(=O)Nc3nnc(SCc4ccccn4)s3)CC2=O)cc1 (stereo not given)	2	133*	99	-1	100	12	1.0*[inhibitor]	-29	2.0*
CCN1CCc2nc(NC(=O)C(c3ccccc3)c3ccccc3)sc2C1	4	97	104	6	113	-3	x	x	x
CCN(CC)C1CCN(Cc2cn[nH]c2-c2ccc(OC)c(F)c2)C1 (stereo not given)	2	104	132	26	100	-37	x	x	x
O=C(Nc1cccc(C(F)(F)F)c1)C1=CC=CN2CCS(=O)(=O)N=C12	-2	x	x	x	101	6	x	x	x
O=c1/c(=C/c2ccccn2)sc2nc3ccccc3n12	5	x	x	x	96	-12	x	x	x
